Compounds with a hit are over-represented: about 3.8% of the library has one in this group of screens.
Mtb FBA inh: Mtb FBA enzyme inhibitors, primary screen, biochemical, fluorescence, strain H37Rv | Fructose-bisphosphate aldolase (Mycobacterium tuberculosis (strain ATCC 25618 / H37Rv)), … | AID 588726, 2011 | inhibition, % at 1 µM | 360,000 tested, 2.3% active | purified M. tuberculosis FBA, fluorescence read-out; in the data active means inhibition above about 27%;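 further: 0% = vehicle and 100% = reference inhibitor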
Target sequence (P9WQA3 whole entry, looked up): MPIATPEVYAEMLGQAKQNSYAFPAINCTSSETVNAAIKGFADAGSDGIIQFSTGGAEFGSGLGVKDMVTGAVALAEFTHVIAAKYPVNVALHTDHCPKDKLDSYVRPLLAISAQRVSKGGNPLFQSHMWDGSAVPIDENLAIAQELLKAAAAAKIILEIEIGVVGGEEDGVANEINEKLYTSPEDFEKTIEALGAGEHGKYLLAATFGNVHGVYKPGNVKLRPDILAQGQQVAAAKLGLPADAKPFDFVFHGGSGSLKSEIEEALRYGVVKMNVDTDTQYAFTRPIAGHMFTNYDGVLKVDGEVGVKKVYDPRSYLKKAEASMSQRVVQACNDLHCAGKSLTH
Mtb hypoxia rep: PubChem AID 1159583; M. tuberculosis hypoxia-regulated fluorescent reporter, fluorescence; fluorescence inhibition, % (concentration not given with the values); 300,000 tested, 0.1% active; in the data active means fluorescence inhibition mostly above about 23%, no sharp cut-off; inactive means mostly below about 17%
PrP UTR inh: inhibition of PrP 5' UTR reporter expression. 340,000 tested, 0.35% active. cell-based PrP 5' UTR mRNA reporter, plate reader. inhibition, % (no concentration beside the values). AID 488862, 2010; in the data active means inhibition above about 52%; further: 0 = median of the neutral control wells
PrPC surface inh: inhibitors of human cell surface prion protein PrPC, primary screen, cell-based, TR-FRET; Major prion protein (Homo sapiens), P04156; AID 720596, 2013; TR-FRET read-out; 370,000 tested, 0.43% active; inhibition, % at 13.8 µM; in the data active means inhibition above about 24%; further: 0% = median of the test wells and 100% = reference compound wells
Yp Topo-I inh: Yersinia pestis topoisomerase I inhibitors, primary screen, biochemical, cleavage product accumulation, plate reader, single point; Y. pestis Topo-I cleavage product accumulation; activity, % at 10 µM; 360,000 tested, 0.064% active; AID 504884, 2011; in the data active means activity above about 50%, passing the limit was not always enough
GDH-TPI counter: GDH-TPI coupling enzyme inhibitors, primary screen, artefact control for M. tuberculosis FBA inhibitor project, biochemical, absorbance, full deck | GDH-TPI coupled enzyme counterscreen, NADH absorbance | inhibition, % at 4.8 µM | 360,000 tested, 1.2% active | AID 588335, 2011; in the data active means inhibition above about 30%;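 further: 0% = DMSO wells and 100% = wells lacking the enzyme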
Numbers without * were called inactive; · = not tested or not shown; + = active, no number.

SMILES	Mtb FBA inh	Mtb hypoxia rep	PrP UTR inh	PrPC surface inh	Yp Topo-I inh	GDH-TPI counter
COc1cc(/C=N/NC(=O)/C(=C\c2ccc3c(c2)OCO3)NC(=O)c2ccccc2)ccc1O	-4	·	-22	-16	15	47*
CC(C)NC(=O)N(C)CC1Oc2c(NS(=O)(=O)c3ccc(F)cc3)cccc2C(=O)N(C(C)CO)CC1C (stereo not drawn)	·	17	·	·	·	·
CS(=O)(=O)Nc1ccc(C2=NN(C(=O)c3ccccc3)C(c3cccs3)C2)cc1 (stereo not drawn)	3	5	-2	-5	-5	17
CN(C)/C=C/C(=O)c1ccc(N2CCN(c3ncc(C(F)(F)F)cc3Cl)CC2)cc1	2	-10	-12	-2	33	40*
COCCN=C1NN=C(c2cc(C)n(CC3CCCO3)c2C)CS1 (stereo not drawn)	0	-1	15	-8	14	9
CCNS(=O)(=O)c1ccc2nc(NC(=O)c3cccnc3)sc2c1	-1	3	-27	-3	3	70*
O=C1N/C(=N\S(=O)(=O)Cc2ccccc2)S/C1=C/c1cccc([N+](=O)[O-])c1	3	·	·	-14	8	49*
Cc1ccc2nc(NCC(=O)NN)nc(-c3ccccc3)c2c1	26	0	-13	-7	15	19
COc1ccc(CN2CC(=O)N3C4c5cc(C)ccc5OCC4C(c4ccccc4)[C@]3(C)C2=O)cc1 (stereo partly drawn)	·	5	·	·	·	·
COc1cccc(/C=C2\SC(N3CCCC(C)C3)=NC2=O)c1OC (stereo not drawn)	0	-7	-40	-14	22	33*
COc1cccc(NC(=O)C(=O)c2cn(CC(=O)N3CCCC3)c3ccccc23)c1	-1	6	-20	-6	25	31*
O=c1cnnc(NN=Cc2ccccn2)[nH]1	·	4	·	·	·	·
CN(C)c1ccc(/C=N/NC(=O)c2cnc3ccccc3c2)cc1	-2	·	-20	5	2	32*
CCOc1ccc(-c2c(C)n(-c3ccc(OCC)cc3)c3[n+]2CCCCC3)cc1	1	·	-10	28*	9	10
CCCc1n[nH]c2c1C(=NOCC)CC(C)(C)C2	·	-6	·	·	·	·
O=c1/c(=C/c2ccco2)sc2n1CN(c1ccccc1)CN=2	-3	·	-34	-10	-6	32*
COc1ccc(-c2cc(-c3ccccc3)n3ncnc3n2)cc1	170*	·	-2	1	11	33*
COc1cc(Cn2c3ccc(NC(=O)CCc4cccnc4)cc3c(=O)n2C)ccc1F	177*	·	·	-9	2	3
CCSc1nc2c(c(=O)[nH]1)C(c1ccccn1)C1=C(CC(C)(C)CC1=O)N2 (stereo not drawn)	124*	8	-19	-7	-2	12
N#Cc1c(C(F)(F)F)cc(-c2ccccc2)[nH]c1=O	+	13	-16	0	2	0
O=C(Nc1ccccc1)ON=Cc1ccncc1	·	5	·	·	·	·
S=c1nc(-c2ccccc2)n(CCCN2CCOCC2)c2c1CCCC2	0	6	-18	-2	9	12
CCCCCCCCCn1ccc(=N)cc1	0	13	4	25*	1	8
COC(=O)[C@@]1(Cc2ccccc2)C2c3cc(C(=O)N4CCCC4)n(CCSCCO)c3CC2CN1C(=O)c1ccccc1 (stereo partly drawn)	·	4	·	·	·	·
CCOC(=O)c1nc2nc(-c3cccs3)cc(C(F)(F)F)n2n1	114*	-1	-25	-8	7	18
SMILES	Mtb FBA inh	Mtb hypoxia rep	PrP UTR inh	PrPC surface inh	Yp Topo-I inh	GDH-TPI counter
Cc1ccc(C=NNC(=O)c2ccc3nc[nH]c3c2)o1	·	8	·	·	·	·
Cc1ccc(/C=N/NC(=O)c2ccc(Br)o2)s1	-4	·	-80	3	4	31*
COc1ccc(-c2cc(=O)c3cc(O)ccc3o2)cc1	1	·	-16	7	14	29
Cc1ccc(C(=O)NCC(=O)OCc2csc(-c3ccccc3)n2)cc1	2	-4	-16	-3	24	0
CC(/C=N/NC(=O)c1nnn(-c2nonc2N)c1CN1CCCCC1)=C\c1ccccc1	-2	·	-8	-5	21	34*
CC(C)(C)CN1C(=O)C(=O)NCC1CCCCN (stereo not drawn)	·	10	·	·	·	·
CC[C@H](C)[C@H](NC(=O)CNC(=O)COc1cc2c(c3oc(=O)cc(C)c13)CCC(C)(C)O2)C(=O)O	+	-10	-29	-7	-4	-2
CC(=O)C1=C(O)C(=Cc2ccccc2)OC1=O	11	·	·	5	-2	26
Cc1cccc(NC(=S)N/N=C/c2c[nH]c3ccccc23)c1	2	·	-46	4	-8	36*
Cc1c(OCC(=O)N2CCC(C(=O)NCCCC(=O)O)CC2)ccc2c1oc(=O)c1ccccc12	133*	8	-2	-4	5	5
CC1CN(C(C)CO)C(=O)c2cc(NC(=O)Nc3ccc(C(F)(F)F)cc3)ccc2OC1CN(C)C(=O)Nc1ccc(C(F)(F)F)cc1 (stereo not drawn)	·	14	·	·	·	·
C=CCOc1c(Br)cc(C=C2NC(=S)N(C(C)=O)C2=O)cc1OC	·	-3	·	·	·	·
CSCCC(NC(=O)NCc1cccs1)C(=O)O (stereo not drawn)	·	7	·	·	·	·
CCOc1ccc(/C=N/n2nnnc2N)cc1OCC	6	·	-2	-11	-5	31*
O=c1cc(-c2ccc(O)c(-c3c(O)cc(O)c4c(=O)cc(-c5ccc(O)cc5)oc34)c2)oc2cc(O)cc(O)c12	-1	19	-11	1	6	33*
O=[N+]([O-])c1cccc(NN=Cc2cc([N+](=O)[O-])ccc2O)c1	·	6	·	·	·	·
CCOC(=O)c1ccc(-c2ccc(/C=N/NC(=O)CN(c3ccccc3Br)S(C)(=O)=O)o2)cc1	6	·	-26	-4	16	32*
Cn1c(=O)c2[nH]c(NN=Cc3cccc(Br)c3)nc2n(C)c1=O	-3	7	-19	-15	8	37*
COc1ccc2oc(C(=O)Nc3nc4ccccc4[nH]3)c(C)c2c1	3	1	-26	1	3	44*
COc1ccccc1-c1nc(C#N)c(N2CCN(c3ccccc3)CC2)o1	6	13	-4	0	2	3
Cc1ccc(C2=N/C(=C\c3cccc(F)c3)C(=O)O2)cc1	0	2	-18	-1	2	3
COc1cccc(N2CCN(c3ncnc4c3cnn4-c3ccc(C)cc3C)CC2)c1	-2	23	-13	34*	25	7
COc1ccc(-c2cn3nc(C)c(C)nc3n2)cc1OC	0	-2	-39	-25	5	-2
